Residual activity data for one compound are collected here from ChEMBL document CHEMBL2218924, “A broad activity screen in support of a chemogenomic map for kinase signalling research and drug discovery” (Biochem J, 2013).

For orientation: residual activity means the signal under treatment as a percentage of the control signal.

The target of assay [1] is T1, Ephrin type-B receptor 1 (Homo sapiens) (UniProt P54762).
T1 sequence (whole entry): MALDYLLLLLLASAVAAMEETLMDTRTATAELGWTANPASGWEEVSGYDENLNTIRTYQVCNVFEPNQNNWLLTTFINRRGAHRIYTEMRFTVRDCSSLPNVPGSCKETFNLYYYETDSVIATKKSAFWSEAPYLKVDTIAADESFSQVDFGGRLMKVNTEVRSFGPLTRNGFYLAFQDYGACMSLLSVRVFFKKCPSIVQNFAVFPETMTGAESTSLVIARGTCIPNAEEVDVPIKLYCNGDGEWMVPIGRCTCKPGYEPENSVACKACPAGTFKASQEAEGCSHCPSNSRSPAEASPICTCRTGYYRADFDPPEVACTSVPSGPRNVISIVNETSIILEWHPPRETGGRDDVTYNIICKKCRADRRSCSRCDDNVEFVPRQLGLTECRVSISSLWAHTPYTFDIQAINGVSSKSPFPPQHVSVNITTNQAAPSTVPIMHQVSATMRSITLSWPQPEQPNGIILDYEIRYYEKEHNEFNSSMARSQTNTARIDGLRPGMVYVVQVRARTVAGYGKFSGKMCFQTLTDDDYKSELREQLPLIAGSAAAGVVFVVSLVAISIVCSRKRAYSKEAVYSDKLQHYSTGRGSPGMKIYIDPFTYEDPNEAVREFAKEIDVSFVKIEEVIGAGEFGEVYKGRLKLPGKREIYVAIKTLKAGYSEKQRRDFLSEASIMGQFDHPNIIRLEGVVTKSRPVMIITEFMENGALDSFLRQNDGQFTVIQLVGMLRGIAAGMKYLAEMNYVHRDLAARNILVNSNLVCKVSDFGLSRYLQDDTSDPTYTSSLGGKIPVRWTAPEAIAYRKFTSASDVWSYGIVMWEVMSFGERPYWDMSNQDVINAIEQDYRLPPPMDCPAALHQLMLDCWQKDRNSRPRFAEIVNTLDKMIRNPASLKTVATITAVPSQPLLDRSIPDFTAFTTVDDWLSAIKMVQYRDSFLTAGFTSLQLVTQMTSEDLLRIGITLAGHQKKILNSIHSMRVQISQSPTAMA
Particulars: at 1 µM; call rule not given here.

Assay [2] has as its target T1, Ephrin type-B receptor 1 (Homo sapiens). Particulars: at 10 µM.
Assay [3] deals with T2, Ephrin type-B receptor 2 (Homo sapiens) (UniProt P29323).
T2 sequence (whole entry): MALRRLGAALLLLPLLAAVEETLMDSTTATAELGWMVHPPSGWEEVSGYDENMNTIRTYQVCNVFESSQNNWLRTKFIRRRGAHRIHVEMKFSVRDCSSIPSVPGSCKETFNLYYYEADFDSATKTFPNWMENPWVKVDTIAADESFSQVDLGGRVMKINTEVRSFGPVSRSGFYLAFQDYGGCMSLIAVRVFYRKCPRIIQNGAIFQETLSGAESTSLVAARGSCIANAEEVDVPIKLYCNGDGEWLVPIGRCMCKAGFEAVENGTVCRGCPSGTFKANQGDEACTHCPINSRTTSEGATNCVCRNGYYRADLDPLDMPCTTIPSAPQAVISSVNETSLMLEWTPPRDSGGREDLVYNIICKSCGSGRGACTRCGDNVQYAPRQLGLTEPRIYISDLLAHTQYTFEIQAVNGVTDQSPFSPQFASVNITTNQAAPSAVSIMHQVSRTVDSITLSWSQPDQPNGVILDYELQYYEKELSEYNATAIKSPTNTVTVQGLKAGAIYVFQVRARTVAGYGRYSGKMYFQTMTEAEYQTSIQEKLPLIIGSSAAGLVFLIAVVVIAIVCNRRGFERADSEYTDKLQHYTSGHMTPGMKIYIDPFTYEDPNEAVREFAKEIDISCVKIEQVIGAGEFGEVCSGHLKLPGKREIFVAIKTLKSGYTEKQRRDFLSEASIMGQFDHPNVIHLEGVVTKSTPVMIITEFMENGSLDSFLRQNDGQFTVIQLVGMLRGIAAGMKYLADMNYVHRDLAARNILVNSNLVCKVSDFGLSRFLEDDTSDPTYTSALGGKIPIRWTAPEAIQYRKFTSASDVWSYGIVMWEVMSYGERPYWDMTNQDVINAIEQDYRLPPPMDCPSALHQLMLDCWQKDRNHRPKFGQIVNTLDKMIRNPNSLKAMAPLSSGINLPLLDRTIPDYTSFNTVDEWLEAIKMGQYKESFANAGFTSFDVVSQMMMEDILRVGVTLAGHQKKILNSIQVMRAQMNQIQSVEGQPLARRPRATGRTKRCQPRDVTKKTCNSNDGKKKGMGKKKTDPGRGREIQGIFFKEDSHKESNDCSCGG
Particulars: at 1 µM.

In assay [4] the target is T3, Ephrin type-B receptor 3 (Homo sapiens) (UniProt P54753).
T3 sequence (whole entry): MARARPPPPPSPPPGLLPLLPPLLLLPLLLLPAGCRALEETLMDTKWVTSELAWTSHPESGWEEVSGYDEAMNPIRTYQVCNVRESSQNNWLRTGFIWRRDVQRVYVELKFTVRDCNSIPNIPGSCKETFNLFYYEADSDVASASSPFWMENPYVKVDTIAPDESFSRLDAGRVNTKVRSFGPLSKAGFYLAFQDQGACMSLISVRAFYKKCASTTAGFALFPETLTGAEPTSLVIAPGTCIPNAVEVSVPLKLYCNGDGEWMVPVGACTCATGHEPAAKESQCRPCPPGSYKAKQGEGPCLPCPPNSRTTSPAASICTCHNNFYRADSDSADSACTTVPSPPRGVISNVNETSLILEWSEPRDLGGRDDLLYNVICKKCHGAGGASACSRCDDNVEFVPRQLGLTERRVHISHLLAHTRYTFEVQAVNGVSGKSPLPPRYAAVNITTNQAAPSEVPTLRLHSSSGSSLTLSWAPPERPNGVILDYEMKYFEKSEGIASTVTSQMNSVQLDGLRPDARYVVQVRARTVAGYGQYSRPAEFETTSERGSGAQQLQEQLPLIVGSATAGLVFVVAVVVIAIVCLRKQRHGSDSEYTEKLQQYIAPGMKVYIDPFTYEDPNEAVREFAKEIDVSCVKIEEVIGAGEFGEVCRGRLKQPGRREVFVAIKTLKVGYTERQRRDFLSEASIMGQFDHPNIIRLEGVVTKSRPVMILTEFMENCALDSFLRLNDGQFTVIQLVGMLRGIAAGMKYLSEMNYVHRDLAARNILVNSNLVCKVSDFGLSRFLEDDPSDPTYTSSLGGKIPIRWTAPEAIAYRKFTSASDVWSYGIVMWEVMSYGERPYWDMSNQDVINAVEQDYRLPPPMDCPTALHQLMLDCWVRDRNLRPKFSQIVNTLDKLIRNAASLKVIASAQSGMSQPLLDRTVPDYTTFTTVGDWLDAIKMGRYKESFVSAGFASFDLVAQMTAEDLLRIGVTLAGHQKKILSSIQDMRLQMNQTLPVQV
Particulars: at 1 µM.

For assay [5], the target named is T3, Ephrin type-B receptor 3 (Homo sapiens). Particulars: at 10 µM.
Assay [6] addresses T4, Ephrin type-B receptor 4 (Homo sapiens) (UniProt P54760).
T4 sequence (whole entry): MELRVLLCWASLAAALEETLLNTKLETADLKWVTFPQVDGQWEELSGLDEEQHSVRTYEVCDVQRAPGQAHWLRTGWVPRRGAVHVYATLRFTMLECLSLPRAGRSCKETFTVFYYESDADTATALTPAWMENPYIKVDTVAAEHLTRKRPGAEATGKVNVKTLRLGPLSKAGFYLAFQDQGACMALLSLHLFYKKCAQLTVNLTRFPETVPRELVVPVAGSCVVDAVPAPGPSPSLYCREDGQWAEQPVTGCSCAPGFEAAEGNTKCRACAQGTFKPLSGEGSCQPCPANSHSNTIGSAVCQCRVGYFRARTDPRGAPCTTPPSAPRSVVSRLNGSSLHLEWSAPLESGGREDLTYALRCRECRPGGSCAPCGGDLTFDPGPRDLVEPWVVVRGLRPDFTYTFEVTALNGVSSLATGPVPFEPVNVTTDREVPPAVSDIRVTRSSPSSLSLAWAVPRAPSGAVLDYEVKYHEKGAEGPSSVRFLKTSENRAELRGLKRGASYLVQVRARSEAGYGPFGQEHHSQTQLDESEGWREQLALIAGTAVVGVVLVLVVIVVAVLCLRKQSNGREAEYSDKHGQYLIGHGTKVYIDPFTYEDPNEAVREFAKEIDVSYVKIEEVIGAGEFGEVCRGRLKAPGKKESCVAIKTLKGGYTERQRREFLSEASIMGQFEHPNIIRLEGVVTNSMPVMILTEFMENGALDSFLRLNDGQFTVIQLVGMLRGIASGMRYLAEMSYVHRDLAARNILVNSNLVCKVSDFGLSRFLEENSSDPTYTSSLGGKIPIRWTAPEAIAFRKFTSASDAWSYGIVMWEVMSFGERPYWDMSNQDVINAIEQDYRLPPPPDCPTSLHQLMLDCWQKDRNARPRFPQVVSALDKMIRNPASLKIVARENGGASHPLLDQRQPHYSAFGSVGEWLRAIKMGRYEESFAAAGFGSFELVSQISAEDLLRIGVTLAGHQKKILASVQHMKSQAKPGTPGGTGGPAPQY
Particulars: at 1 µM.

Assay [7] has as its target T4, Ephrin type-B receptor 4 (Homo sapiens). Particulars: at 10 µM.
Assay [8] has as its target Receptor tyrosine-protein kinase erbB-4 (Homo sapiens) (UniProt Q15303). Particulars: at 1 µM.
The target is the same in assay [9]. Particulars: at 10 µM.
The target in assay [10] is Focal adhesion kinase 1 (Homo sapiens) (UniProt Q05397). The following applies: at 1 µM.
Focal adhesion kinase 1 (Homo sapiens), sequence (Q05397 2-1052 limits assumed): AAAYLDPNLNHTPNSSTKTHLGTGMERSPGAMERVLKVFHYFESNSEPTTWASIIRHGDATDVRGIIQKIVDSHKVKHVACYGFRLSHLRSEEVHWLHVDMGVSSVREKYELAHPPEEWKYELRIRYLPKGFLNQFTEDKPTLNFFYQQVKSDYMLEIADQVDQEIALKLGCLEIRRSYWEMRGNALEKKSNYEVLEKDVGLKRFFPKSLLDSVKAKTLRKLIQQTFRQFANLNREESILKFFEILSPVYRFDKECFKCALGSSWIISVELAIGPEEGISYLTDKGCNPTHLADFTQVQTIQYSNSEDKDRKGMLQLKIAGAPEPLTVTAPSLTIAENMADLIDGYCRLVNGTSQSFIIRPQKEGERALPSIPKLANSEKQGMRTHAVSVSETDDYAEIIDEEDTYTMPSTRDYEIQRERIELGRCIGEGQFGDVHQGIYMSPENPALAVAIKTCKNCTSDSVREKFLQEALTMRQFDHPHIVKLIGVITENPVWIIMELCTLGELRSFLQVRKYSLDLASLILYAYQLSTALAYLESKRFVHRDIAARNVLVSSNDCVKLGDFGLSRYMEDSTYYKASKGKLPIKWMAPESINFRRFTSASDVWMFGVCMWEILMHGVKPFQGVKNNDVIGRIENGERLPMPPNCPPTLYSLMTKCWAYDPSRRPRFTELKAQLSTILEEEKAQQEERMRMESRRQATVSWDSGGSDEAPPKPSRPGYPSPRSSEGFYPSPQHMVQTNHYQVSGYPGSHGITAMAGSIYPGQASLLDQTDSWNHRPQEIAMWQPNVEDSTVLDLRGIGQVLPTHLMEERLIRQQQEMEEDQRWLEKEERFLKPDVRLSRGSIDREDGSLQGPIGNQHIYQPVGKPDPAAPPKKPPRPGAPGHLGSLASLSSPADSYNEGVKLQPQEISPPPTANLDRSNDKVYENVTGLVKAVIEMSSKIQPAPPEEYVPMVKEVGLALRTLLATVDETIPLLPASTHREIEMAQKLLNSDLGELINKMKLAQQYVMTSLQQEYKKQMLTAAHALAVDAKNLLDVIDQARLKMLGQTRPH

Receptor tyrosine-protein kinase erbB-4 (Homo sapiens), sequence (Q15303 whole entry): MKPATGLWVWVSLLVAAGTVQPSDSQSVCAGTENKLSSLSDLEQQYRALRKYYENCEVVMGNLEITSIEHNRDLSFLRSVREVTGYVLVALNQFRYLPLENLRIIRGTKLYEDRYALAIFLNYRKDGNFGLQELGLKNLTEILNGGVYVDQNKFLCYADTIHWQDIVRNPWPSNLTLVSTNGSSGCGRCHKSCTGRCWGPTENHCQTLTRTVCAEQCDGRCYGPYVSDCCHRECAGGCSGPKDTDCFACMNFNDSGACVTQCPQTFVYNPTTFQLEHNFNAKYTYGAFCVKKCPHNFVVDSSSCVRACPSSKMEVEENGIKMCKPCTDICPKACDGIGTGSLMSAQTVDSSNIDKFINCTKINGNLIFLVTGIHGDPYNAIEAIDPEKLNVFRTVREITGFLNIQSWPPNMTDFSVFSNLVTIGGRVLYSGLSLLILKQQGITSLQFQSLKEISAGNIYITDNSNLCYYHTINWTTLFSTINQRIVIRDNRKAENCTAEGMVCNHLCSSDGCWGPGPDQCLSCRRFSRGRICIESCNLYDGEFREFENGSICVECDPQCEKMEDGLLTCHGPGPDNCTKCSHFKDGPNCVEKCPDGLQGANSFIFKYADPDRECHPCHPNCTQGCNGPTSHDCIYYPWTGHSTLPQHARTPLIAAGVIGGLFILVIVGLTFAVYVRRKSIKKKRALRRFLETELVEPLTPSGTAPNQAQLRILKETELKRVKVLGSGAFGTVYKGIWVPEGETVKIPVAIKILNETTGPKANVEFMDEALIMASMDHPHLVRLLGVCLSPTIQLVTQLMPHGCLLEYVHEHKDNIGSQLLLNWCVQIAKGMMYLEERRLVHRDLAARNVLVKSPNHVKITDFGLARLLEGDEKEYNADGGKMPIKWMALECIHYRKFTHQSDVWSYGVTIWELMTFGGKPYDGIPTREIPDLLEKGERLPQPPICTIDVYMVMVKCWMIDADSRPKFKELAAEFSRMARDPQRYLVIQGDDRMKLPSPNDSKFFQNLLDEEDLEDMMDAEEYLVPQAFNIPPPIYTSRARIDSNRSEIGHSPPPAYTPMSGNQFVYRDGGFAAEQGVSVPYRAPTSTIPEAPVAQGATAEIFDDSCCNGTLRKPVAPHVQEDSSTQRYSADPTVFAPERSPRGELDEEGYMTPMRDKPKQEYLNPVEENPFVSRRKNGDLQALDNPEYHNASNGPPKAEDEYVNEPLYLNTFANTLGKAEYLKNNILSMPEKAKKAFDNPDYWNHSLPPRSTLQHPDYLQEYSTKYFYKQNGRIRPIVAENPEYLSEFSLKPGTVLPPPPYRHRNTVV

For the compound `COc1cc2ncnc(N3CCN(C(=O)Nc4ccc(Oc5ccccc5)cc4)CC3)c2cc1OC`, the residual activity is 96% in assay [1]; 102% in [2]; 114% in assay [3]; 110% (inactive) in assay [4]; 146% in [5]; 98% in assay [6]. Besides, the residual activity was found to be 112% in [7], 100% in assay [8], 145% in assay [9] and 108% in assay [10].
